Experimental data published in PubChem BioAssay (NCI).
About 83,000 compounds went through this panel and 20% of them were active in at least one assay; those are over-represented in the sample as a whole.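 Each cell line was grown in a 96-well plate and treated with one concentration of compound for 48 hours. Values below 10 were considered active.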 A number with no mark means an inactive call. The source made the active and inactive calls.

system: MDA-MB-468 breast; test: NCI-60 one-dose screen, 48 h (100 = growth as untreated, 0 = no growth, -100 = all killed); details: 10 µM unless noted

First: O=C(C(=O)N1CCOCC1)c1cn(CCCn2cc(C(=O)C(=O)N3CCOCC3)c3ccccc32)c2ccccc12
Second: Nc1cc(C(=O)NC[C@H]2CN(c3ccc(N4CCC(C(=O)O)CC4)cc3)C(=O)O2)ccc1Cl
The growth of the first is higher: 109% for the first, 99.4% for the second.

First: Cc1ccc(-c2nc(SCC(=O)c3ccccc3)nc(Nc3ccc(S(N)(=O)=O)cc3)c2C#N)cc1
Second: COc1ccc(-c2nc(SCC(C)C)nc(Nc3ccc(C(=O)O)cc3)c2C#N)cc1
The growth of the first is higher: 113% for the first, 91.3% for the second.

Compared with `COc1cc2ncnc(Nc3ccc(O)cc3)c2cc1OC`, `COc1ccc(/C(=N\N=C(N)N)c2ccc(Cl)cc2)cc1OC` is higher in growth: 17.6% for the first, 52.8% for the second.

Going from `CC(=O)OC[C@H]1OC(Sc2sc(C(=O)c3ccc(Cl)cc3)c(N)c2-c2nc3ccccc3s2)[C@H](OC(C)=O)[C@@H](OC(C)=O)[C@@H]1OC(C)=O` (stereo not given in full) to `COc1ccc(C2=C(c3ccccc3)c3ccc(OC(C)=O)cc3OC2(C)C)cc1`, the growth falls from 112% to 86.2%.

First: COc1cc2c(c(OC)c1OC)C(=O)CC(c1cccc(NC(=O)c3ccccc3Br)c1)O2 (stereo not given)
Second: COc1cc(/C=C2\C(=O)Nc3cc(C)c(O)cc32)cc(OC)c1OC
The growth of the first is higher: 85.1% for the first, 29.3% for the second.

First: C#Cc1nc(/C=C/CCCCCCC(=O)NO)cs1
Second: CCOC(=O)c1cc(CC)sc1NC(=O)CC(C)=O
The growth of the first is lower: 54.8% for the first, 57.2% for the second.

Going from `O=C(NNC(=O)c1ccc([N+](=O)[O-])cc1)c1ccc([N+](=O)[O-])cc1` to `O=C(NS(=O)(=O)c1ccccc1)n1cc(-c2ccncc2)c(-c2cc(O)cc(Cl)c2)n1`, the growth falls from 109% to 98.4%.

Compared with `Nc1cc2c(cc1C(=O)c1cccc(F)c1)OCCO2`, `O=c1oc2ccc(-c3ccc(F)cc3F)cc2c(=O)n1-c1ccc(Br)cc1F` is lower in growth: 93.8% for the first, 47.3% for the second.

Going from `Cn1cc(-c2cc(N)n3nc(-c4cn(C)c5ccc(Br)cc45)cc3n2)c2cc(Br)ccc21` to `CCOC(=O)c1cn2ncnc(Oc3ccc(NC(=O)NCCN(C)C)c(Cl)c3)c2c1C`, the growth falls from 97.9% to 67.4%.

Going from `CCCCCN1C(=O)/C(=c2\sc3n(c2=O)C2C(NN=3)N(CC)C(=O)N2CC)c2cccc(C)c21` (stereo not given) to `CN(C)/C=C1\SC(=Nc2ccc(Cl)cc2)NC1=O`, the growth rises from 34.5% to 110%.

For `Cc1ccc(C)n1/C=C/n1c(C)ccc1C`, the growth was 95.1%.

With `O=C(N/N=C/c1ccc[nH]1)c1[nH]c2ccc(Br)cc2c1-c1ccccc1` the growth was -0.633% (active).
In the case of `CC[C@@](C)(NC(=O)[C@H](C)NC(=O)CCNC(=O)C(C)(C)NC(=O)[C@H](C)NC(=O)[C@@H]1CCCN1C(=O)[C@@](C)(CC)NC(=O)[C@H](Cc1ccccc1)NC(=O)C1CCCN1C(=O)C(C)(C)NC(=O)C1CCCN1C(=O)C(C)(C)NC(C)=O)C(=O)NCCC(=O)N[C@@H](CC(C)C)C(=O)NC(C)(C)C(=O)NCCC(=O)N[C@@H](CC(C)C)C(=O)NC(C)(C)C(=O)NC(C)(C)C(=O)N[C@@H](CC(C)C)C(=O)NCCC(=O)NCO` (stereo not given in full), the growth is reported as -91.9% (active).
For `CCn1cc(C(=O)O)c(=O)c2cc(F)c(N3CCN(S(=O)(=O)c4ccc(Cl)cc4Cl)CC3)cc21`, the growth was -1.55% (active).
For `O=C(NNc1nc2cc(F)ccc2n2c(CN3CCCC3)ccc12)c1cnccn1`, the growth was -14.4% (active).
`CC(C)=CCc1cc2c(cc1O)C1=C(C(=O)C3=C(C1=O)S(=O)(=O)CCN3)C(C=C(C)C)O2` (stereo not given) was tested, and the growth was -33.5% (active).
For `Cc1nc(/N=C(\N)NC(=O)Nc2ccccc2Cl)sc1C`, the growth was 2.23% (active).
For `CC1OC(O[C@@H]2[C@H](O)C(CO)OC(O[C@H]3COC(O[C@H]4CC[C@]5(C)[C@H]6CC[C@]78OC[C@@]9(CCC(C)(C)C[C@H]97)[C@H](O)C[C@@]8(C)[C@]6(C)CC[C@H]5C4(C)C)[C@@H](OC4OC(CO)[C@@H](O)[C@@H](O)[C@@H]4O)[C@@H]3O)[C@H]2OC2OC[C@@H](O)[C@@H](O)[C@@H]2O)[C@@H](O)[C@@H](O)[C@H]1O` (stereo not given in full), the growth was -39.3% (active).
With `COc1cc(C(=O)OCCCCCCCCCCC[P+](c2ccccc2)(c2ccccc2)c2ccccc2)ccc1O` the growth was -27.7% (active).
In the case of `C[C@H]1[C@H]2[C@H]3CC[C@@H]4[C@@]5(C)C/C(=C/c6cccnc6)C(=O)C(C)(C)[C@@H]5CC[C@@]4(C)[C@]3(C)CC[C@]23CO[C@]1(C)[C@@H](C(=O)/C=C\c1cccnc1)C3`, the growth is reported as -5.83% (active).
